VP16 counter = Gal4-VP16 reporter inhibition counter-screen | Drosophila S2 Gal4-VP16 UAS-luciferase, luminescence, 20 h | hit rate 3.5% among 310,000 | AID 2546 | Potency, µM (top dose mostly 53.6 µM), for the others: at the highest dose activity, negative = inhibition, usual class: inhibitors;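 further: Gal4-VP16 expression switched on by copper sulfate through the metallothionein promoter; potency means the concentration at half of the fitted maximal effect; nearly all actives have a fitted effect of over 50% in size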
IL1B secr inh = inflammasome signaling inhibition, IL-1 beta readout | hit rate 4.7% among 360,000 | THP-1 LPS/ATP IL-1B secretion, AlphaLISA, 16 h; hits give low values | activity change, % at 57.5 µM | AID 743279; in the data active means activity change below about -50%; inconclusive means mostly about -30% to -49%
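Secreted IL-1B measured by AlphaLISA bead assay after 16 h compound exposure of THP-1 cells; compounds (final up to 57.5 uM) added 1 h before LPS (250 ng/mL) and ATP (1.25 mM) stimulation; lower signal means less secretion.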
ELG1 repair inh = inhibitors of ELG1-dependent DNA repair in HEK293T cells; HEK293T ELG1-luciferase reporter, luminescence, 16 h; DNA damage induced by 5-fluorouridine; Potency, µM (titrated, usually from 46.1 µM), without a hit: top-dose activity change, negative = inhibition, hits mostly inhibitors; hit rate 2.3% among 330,000; further: potency means the concentration at half of the fitted maximal effect; nearly all actives have a fitted effect of over 55% in size
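Reporter activity after DNA damage by 5-fluorouridine is monitored. Compound-treated cells incubate 16 hr at 37 °C, then ONE-Glo is added for 30 min before luminescence reading.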
RORg inh = inhibitors of mouse ROR gamma transcriptional activity; P51450; Drosophila S2 Gal4-RORgamma UAS-luciferase reporter, 20 h; Potency, µM (top dose mostly 53.6 µM), inactives show top-dose activity change, negative = inhibition, usual class: inhibitors; hit rate 5.4% among 310,000; further: potency means the concentration at half of the fitted maximal effect; nearly all actives have a fitted effect of over 60% in size
Target sequence (P51450 whole entry, looked up, the tested form may be a part): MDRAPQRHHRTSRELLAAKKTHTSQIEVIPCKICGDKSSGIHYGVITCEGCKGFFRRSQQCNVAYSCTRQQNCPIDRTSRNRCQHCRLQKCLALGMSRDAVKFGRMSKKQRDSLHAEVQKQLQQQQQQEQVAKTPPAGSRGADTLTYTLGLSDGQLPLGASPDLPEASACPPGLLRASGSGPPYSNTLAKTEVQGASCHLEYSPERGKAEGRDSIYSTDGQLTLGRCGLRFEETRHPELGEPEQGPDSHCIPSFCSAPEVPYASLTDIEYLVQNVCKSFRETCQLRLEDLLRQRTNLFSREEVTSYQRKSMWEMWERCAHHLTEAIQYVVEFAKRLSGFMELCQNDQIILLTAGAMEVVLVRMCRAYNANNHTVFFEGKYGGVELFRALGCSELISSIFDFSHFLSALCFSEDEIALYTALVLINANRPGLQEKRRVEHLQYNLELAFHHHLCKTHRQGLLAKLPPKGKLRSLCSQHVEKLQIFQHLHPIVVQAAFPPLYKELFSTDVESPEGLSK
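Luminescence from a UAS-regulated Photinus luciferase reporter in stably transfected Drosophila Schneider cells is measured; decreased signal marks ROR gamma inhibition. Fusion expression is induced by 700 uM copper sulfate for 20 hr.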
DT40 TDP1 CPT = DT40-hTDP1 cell growth loss with CPT; Potency, µM (series often up to 46.2 µM), for inactives: top-dose activity change, negative = growth inhibition, hits mostly inhibitors; chicken DT40 Tdp1-/-;hTDP1 cells + 20 nM CPT, ATP luminescence, 48 h; AID 686979; hit rate 12% among 420,000; further: potency means the concentration at half of the fitted maximal effect; nearly all actives have a fitted effect of over 55% in size
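Cell growth measured by CellTiter-Glo luminescence after a minimum 48 h, 37 C compound exposure with 20 nM CPT in Tdp1-knockout DT40 cells stably expressing hTDP1, seeded 400/well; qHTS titration format.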
DT40 TDP1 no CPT = qHTS for Inhibitors of human tyrosyl-DNA phosphodiesterase 1 (TDP1): qHTS in cells in absence of CPT; DT40 Tdp1-/- hTDP1 cells, no CPT, ATP luminescence, 48 h; Potency, µM (doses to about 46.2 µM), for inactives: top-dose activity change, negative = growth inhibition, actives largely listed as inhibitors; hit rate 15% among 420,000; AID 686978, 2013; further: potency means the concentration at half of the fitted maximal effect; nearly all actives have a fitted effect of over 55% in size
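Chicken DT40 Tdp1-/- cells stably complemented with human TDP1 were seeded at 400 cells/well with DMSO in place of 20 nM camptothecin. After compound pinning, cells grew at least 48 hr at 37 °C; viability read by CellTiter-Glo luminescence.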
Numbers without * were called inactive; u = inconclusive; x = not tested or not shown; [ ] = dose if it differs, or a comment. A selection: hits, their analogues and other compounds. The true share with any hit is near 21%. Unless noted, the call rests on the fitted dose curve; in most records, active means well fitted curve in the direction sought with a large enough effect; inconclusive means small, poorly fitted or top-dose-only effect, or another doubt; inactive means no such curve, though single readings can be large; an effect the other way counts as inactive or inconclusive. On the % scale 0 is the no-effect control and ±100 the full control effect.

SMILES	VP16 counter	IL1B secr inh	ELG1 repair inh	RORg inh	DT40 TDP1 CPT	DT40 TDP1 no CPT
COc1ccc(Cl)cc1NC(=O)CSC1=NN2CCCC(=O)N=C2S1	u	19	-22%	u	u	12µM*
C/C=C(\C)NNC(=O)Cc1ccc(OC)cc1	x	x	x	x	-9%	1%
COc1ccc(/C=C/c2nc3ccccc3c(=O)n2-c2cccc(C(=O)O)c2)cc1	-2%	-5	23%	5%	-13%	-11%
Cc1cc(C(=O)c2ccccc2)c(NC(=O)CN2CCOCC2)s1	-8%	-15	7%	-1%	-19%	-28%
COc1cc(CCN(C(=O)c2cc3ccccc3[nH]2)C(c2ccccn2)c2nc3ccccc3[nH]2)cc(OC)c1 (stereo unspecified)	x	-10	x	x	u	u
CCOC(=O)C1=C(C)N(c2ccc(Cl)cc2)C(=O)NC1c1cccc([N+](=O)[O-])c1 (stereo unspecified)	-8%	41	u	u	u	-15%
Cc1ccc(NC(=O)c2cc([N+](=O)[O-])ccc2N2CCOCC2)cc1S(=O)(=O)N1CCOCC1	3%	-14	-10%	9%	-24%	-27%
OC[C@@H]1CN(Cc2ccco2)C[C@H](n2cnc3c(N4CCOCC4)ncnc32)O1	x	-12	x	x	6%	13%
CCOc1c(Cl)cc(CNCc2ccncc2)cc1OC	-7%	30	u	44%	u	u
Cc1ccccc1-c1cc2nc(NCc3ccncc3)n(C)c(=O)c2s1	x	-1	x	x	u	u
O=C(CCCN1C(=O)/C(=C\c2cccs2)SC1=S)Nc1cccc(C(=O)O)c1	-21%	10	15%	13%	-22%	20%
COc1ccc(NC(=O)c2c(NC(=O)c3cccc(C)c3)sc3c2CCCC3)cc1	x	x	x	x	-1%	-14%
Cc1cc2c(cc1C)N[C@]1(C[C@H]3CCCC(=O)N4CC[C@@H](C1)[C@@H]34)C(=NC(C)(C)CC(C)(C)C)N2	x	41	x	x	18µM*	11µM*
Cc1ccc(C)c(N(CC(=O)N/N=C/c2ccc(-c3ccc([N+](=O)[O-])cc3)o2)S(=O)(=O)c2ccccc2)c1	-6%	-14	-18%	2%	u	u
O=C(COc1ccc(Cl)cc1Cl)Nc1cccc(-c2ccc(N3CCOCC3)nn2)c1	x	-15	u	x	18µM*	u
Cc1c(NC(=O)C(C)Oc2cccc(F)c2)c(=O)n(-c2ccccc2)n1C (stereo unspecified)	x	7	-2%	x	-6%	19%
CC1=C(C(=O)OCC2CCCCC2)C(c2cccc(Cl)c2Cl)CC(=O)N1 (stereo unspecified)	x	x	x	x	-4%	1%
CCCCCCN1CCN(C2CN(C3CCCCC3)S(=O)(=O)C2)CC1 (stereo unspecified)	x	-13	x	x	16µM*	u
Cc1c(C(=O)NC2CCCc3ccccc32)oc2ccc(S(=O)(=O)N3CCCCC3)cc12 (stereo unspecified)	-1%	23	u	1%	0.26µM*	u
COc1ccc(S(=O)(=O)N(C)c2ccc(C(=O)NCc3ccncc3)cc2)cc1	-6%	-10	-6%	2%	-15%	-27%
O=C(COc1ccccc1)Nc1nnc(-c2ccco2)o1	u	-6	-4%	16µM*	4%	-3%
COc1cc(NC(=O)c2cccc3c2C(=O)N(Cc2cccnc2)C3)cc(OC)c1OC	3%	-56*	9.2µM*	-26%	u	u
CCN(Cc1ccncc1)Cc1ccc2c(c1)CN(C(=O)c1ccc(C#CC(C)(C)O)o1)CCO2	x	x	x	x	4%[9.04 µM]	u
COc1ccc(-c2nc3ccccc3nc2-c2ccccc2)cc1	6%	48	-19%	-2%	u	u
CCOC(=O)C(C)Oc1cccc2c(=O)n(CC(=O)Nc3ccc4c(c3)OCCO4)ccc12 (stereo unspecified)	-17%	23	u	1%	-16%	-24%
SMILES	VP16 counter	IL1B secr inh	ELG1 repair inh	RORg inh	DT40 TDP1 CPT	DT40 TDP1 no CPT
Cc1cccc(NC(=O)C(=O)NCC(c2cccnc2)N2CCc3ccccc32)c1C (stereo unspecified)	x	x	x	x	18µM*	23µM*
NCCOc1ccccc1Cc1ccccc1	-10%	-62*	-7%	22%	u	u
CCOc1ccc(N=Cc2ccc([N+](=O)[O-])cc2)c(O)c1	x	-52*	x	x	23µM*	12µM*
COCC(C)N1CC(O)=C(c2nc(-c3ccc(Cl)cc3)cs2)C1=N (stereo unspecified)	-4%	-53*	-9%	-6%	-27%	-28%
COc1ccc(-c2cc(C(F)(F)F)nc(SCC(=O)NCc3ccc(OC)c(OC)c3)n2)cc1	x	x	x	x	23µM*	u
Cc1ccccc1Cn1c(SCc2ccc(C(=O)NCc3cccs3)cc2)nc2ccncc21	x	x	x	x	21µM*	18µM*
CC/C=C\C/C=C\C/C=C\C/C=C\C/C=C\CCC(=O)O[C@H](COCCCCCCCCCCCCCCCC)COP(=O)([O-])OCC[N+](C)(C)C	2%	x	x	30%	x	x
CN1C/C(=C/c2ccccc2[N+](=O)[O-])C(=O)/C(=C\c2ccccc2[N+](=O)[O-])C1	x	-98*	x	x	0.52µM*	0.92µM*
Cc1ccc(S(=O)(=O)N(C)c2ccc(OCC(=O)Nc3cc(C(=O)O)ccc3Cl)cc2)cc1	x	0	x	x	13%	12%
C/C(CC(=O)NC12CC3CC(CC(C3)C1)C2)=N\NC(=O)c1ccc(F)cc1	u	0	5%	18µM*	-1%	-2%
S=C(NCc1cccs1)Nc1cc(Cl)cc(Cl)c1	u	-83*	u	13µM*	u	u
O=C(CCC(=O)Nc1ccc(Cl)cc1Cl)N/N=C/c1ccc([N+](=O)[O-])o1	16µM*	-77*	u	u	2.6µM*	2.9µM*
COC(=O)CC1C(=O)NCCN1C(=O)CN1Cc2ccccc2OC(c2ccccc2)C1 (stereo unspecified)	x	x	x	x	-5%	-14%
CCN(CC)S(=O)(=O)c1ccc(NCC2COc3ccccc3O2)c([N+](=O)[O-])c1 (stereo unspecified)	2%	-12	u	u	16µM*	23µM*
COC(=O)c1cc2occc2n1Cc1ccc(F)cc1Cl	x	x	x	x	-24%	-25%
CCCc1ncc(CN2CCC(C(=O)Nc3cccc(-c4cscn4)c3)CC2)cn1	-15%	-8	8.2µM*	10%	u	29µM*
Cc1ccc(-c2ccc(CCC(=O)O)n2-c2ccc(C(C)C)cc2)cc1	x	x	x	x	u	-18%
O=c1oc2ccc(Cl)cc2cc1-c1nc(-c2cccs2)no1	x	x	x	x	-2%	-1%
COc1c2c(nc3ccccc13)O[C@H]([C@@](C)(O)CO)C2	-3%[17 µM]	x	x	2%[16.9 µM]	x	x

Source: PubChem (National Center for Advancing Translational Sciences (NCATS))
